The full data set covers some 7,900 targets. This sample favours those with a hit. About 0.6% of all pairs of compound and target were hits.
Compound: CN1CCC(CNc2ccc3ncc(-c4cccc(OC(F)(F)F)c4)n3n2)CC1
Assay: log2 fold change, soluble protein after heating vs DMSO (PISA); higher = thermal stabilisation; K562 cells, 10 uM, 30 min; active = over 0.2 and 3.5 SD of the protein, either way, in both replicates (recomputed)
Method in brief: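 K562 cells at 2×10^6 cells/mL were treated with 10 μM compound for 30 min. Aliquots were heated for 3 min across 48°C-58°C, pooled, and extracted in PBS with 0.5% NP-40 at 4°C; soluble protein was the supernatant after 21,000xg for 90 min. Soluble protein was quantified by TMTpro 16plex LC-MS/MS with channel sums equalised, and reported as log2 fold change in thermal stability against DMSO controls, with values from duplicates.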

Chain of UniProt Q8N2W9 (Q8N2W9 whole entry, looked up): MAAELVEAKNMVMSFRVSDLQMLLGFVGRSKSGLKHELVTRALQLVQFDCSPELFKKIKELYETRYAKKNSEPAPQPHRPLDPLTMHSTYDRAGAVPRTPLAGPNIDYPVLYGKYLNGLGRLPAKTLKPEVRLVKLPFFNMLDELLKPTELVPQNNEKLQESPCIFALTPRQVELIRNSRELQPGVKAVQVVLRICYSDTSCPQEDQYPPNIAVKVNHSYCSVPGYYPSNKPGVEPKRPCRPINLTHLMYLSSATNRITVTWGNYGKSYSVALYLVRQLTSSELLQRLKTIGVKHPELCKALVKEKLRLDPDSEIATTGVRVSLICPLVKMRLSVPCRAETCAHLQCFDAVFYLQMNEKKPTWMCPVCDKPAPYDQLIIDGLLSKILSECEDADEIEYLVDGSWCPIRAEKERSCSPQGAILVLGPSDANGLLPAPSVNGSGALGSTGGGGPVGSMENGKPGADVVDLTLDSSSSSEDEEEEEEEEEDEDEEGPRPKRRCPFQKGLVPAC
Chain of UniProt Q14442 (Q14442 whole entry, looked up): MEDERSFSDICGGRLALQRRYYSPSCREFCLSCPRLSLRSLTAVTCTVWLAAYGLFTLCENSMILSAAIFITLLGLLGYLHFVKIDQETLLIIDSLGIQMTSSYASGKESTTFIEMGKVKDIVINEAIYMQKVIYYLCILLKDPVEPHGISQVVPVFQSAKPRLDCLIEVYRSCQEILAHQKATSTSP
Chain of UniProt Q86UU1 (Q86UU1 whole entry, looked up): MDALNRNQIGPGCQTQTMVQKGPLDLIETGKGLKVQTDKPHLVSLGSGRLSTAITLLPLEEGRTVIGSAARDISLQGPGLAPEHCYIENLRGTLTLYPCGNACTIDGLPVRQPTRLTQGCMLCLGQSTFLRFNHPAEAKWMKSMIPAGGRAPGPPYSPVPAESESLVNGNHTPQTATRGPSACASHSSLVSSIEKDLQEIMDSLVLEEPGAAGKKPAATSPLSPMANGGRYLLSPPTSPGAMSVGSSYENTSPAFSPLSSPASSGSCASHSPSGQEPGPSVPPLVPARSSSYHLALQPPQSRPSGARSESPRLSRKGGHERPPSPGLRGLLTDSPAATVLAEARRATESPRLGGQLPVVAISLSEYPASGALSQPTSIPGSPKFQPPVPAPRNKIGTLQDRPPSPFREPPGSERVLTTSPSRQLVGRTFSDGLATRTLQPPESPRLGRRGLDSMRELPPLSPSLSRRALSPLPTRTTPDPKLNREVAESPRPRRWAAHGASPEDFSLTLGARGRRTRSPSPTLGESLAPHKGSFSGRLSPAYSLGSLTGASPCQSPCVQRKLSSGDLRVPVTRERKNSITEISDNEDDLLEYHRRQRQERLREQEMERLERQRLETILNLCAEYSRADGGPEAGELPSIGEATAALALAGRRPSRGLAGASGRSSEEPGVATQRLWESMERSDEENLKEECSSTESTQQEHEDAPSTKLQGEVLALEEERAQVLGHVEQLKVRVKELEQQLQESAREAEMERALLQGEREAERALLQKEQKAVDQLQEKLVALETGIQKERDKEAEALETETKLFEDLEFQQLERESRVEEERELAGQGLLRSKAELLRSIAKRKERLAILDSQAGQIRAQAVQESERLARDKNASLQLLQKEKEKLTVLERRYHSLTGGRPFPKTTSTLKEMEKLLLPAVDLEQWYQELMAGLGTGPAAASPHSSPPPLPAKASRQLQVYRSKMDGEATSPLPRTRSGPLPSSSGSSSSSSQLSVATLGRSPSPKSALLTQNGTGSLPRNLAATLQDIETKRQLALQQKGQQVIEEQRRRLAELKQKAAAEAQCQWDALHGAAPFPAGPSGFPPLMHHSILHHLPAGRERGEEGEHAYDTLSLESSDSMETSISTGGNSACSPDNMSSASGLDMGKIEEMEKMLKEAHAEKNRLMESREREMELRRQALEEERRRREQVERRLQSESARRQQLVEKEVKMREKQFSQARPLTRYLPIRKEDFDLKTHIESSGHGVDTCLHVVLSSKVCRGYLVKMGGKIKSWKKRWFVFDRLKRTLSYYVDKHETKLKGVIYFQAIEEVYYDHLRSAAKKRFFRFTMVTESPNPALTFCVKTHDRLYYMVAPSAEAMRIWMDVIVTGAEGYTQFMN
Chain of UniProt Q14671 (Q14671 whole entry, looked up): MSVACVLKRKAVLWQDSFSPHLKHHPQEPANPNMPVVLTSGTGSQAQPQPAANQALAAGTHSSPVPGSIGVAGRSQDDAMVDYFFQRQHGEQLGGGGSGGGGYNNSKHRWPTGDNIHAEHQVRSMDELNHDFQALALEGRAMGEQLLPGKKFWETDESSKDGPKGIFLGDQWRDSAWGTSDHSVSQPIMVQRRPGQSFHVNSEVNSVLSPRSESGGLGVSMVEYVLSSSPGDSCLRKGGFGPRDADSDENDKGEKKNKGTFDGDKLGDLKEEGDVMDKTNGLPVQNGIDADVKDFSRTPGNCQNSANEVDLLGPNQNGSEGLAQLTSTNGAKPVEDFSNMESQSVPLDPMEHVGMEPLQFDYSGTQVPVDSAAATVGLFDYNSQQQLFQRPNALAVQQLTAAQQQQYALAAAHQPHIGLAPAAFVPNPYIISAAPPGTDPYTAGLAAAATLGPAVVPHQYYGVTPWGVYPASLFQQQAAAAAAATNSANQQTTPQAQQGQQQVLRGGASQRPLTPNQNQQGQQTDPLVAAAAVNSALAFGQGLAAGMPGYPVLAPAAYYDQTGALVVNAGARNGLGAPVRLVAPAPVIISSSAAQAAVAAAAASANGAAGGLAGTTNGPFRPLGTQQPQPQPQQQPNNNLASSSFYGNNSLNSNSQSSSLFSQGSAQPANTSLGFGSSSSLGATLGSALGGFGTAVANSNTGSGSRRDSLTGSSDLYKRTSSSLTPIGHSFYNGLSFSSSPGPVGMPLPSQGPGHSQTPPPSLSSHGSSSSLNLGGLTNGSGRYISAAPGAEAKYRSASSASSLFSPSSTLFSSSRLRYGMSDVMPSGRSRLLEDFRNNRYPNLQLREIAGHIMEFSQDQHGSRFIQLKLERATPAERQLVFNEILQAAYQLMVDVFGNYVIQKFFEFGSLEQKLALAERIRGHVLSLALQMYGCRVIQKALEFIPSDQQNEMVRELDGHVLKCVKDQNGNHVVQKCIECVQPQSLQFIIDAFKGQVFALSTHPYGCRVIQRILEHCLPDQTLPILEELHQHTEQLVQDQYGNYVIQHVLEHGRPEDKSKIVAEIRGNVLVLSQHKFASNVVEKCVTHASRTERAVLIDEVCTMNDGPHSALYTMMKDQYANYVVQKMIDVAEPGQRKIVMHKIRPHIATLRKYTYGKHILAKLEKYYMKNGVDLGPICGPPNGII
Chain of UniProt O43924 (O43924 whole entry, looked up): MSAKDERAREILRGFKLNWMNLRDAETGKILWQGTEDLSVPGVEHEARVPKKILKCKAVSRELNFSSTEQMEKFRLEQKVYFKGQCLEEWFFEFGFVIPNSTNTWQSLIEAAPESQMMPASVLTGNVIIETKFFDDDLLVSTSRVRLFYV
Chain of UniProt Q02156 (Q02156 whole entry, looked up): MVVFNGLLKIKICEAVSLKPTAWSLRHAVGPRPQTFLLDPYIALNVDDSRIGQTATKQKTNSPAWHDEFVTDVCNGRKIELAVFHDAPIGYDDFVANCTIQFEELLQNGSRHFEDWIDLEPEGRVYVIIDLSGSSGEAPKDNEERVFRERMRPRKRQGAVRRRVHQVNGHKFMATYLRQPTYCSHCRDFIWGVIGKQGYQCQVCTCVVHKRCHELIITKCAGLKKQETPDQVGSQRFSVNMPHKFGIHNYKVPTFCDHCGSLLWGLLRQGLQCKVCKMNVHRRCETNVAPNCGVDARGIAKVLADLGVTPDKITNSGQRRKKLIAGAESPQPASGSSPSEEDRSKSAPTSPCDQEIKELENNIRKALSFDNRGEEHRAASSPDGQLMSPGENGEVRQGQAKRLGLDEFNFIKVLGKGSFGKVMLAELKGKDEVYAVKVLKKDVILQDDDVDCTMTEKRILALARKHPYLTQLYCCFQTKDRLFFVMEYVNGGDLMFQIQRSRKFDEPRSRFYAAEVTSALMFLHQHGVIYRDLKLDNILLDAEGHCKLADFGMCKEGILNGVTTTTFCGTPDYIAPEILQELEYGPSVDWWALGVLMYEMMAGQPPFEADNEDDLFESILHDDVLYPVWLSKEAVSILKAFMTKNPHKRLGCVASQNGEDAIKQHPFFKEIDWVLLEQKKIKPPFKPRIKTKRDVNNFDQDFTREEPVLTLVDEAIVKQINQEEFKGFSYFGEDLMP
Chain of UniProt P60484 (P60484 whole entry, looked up): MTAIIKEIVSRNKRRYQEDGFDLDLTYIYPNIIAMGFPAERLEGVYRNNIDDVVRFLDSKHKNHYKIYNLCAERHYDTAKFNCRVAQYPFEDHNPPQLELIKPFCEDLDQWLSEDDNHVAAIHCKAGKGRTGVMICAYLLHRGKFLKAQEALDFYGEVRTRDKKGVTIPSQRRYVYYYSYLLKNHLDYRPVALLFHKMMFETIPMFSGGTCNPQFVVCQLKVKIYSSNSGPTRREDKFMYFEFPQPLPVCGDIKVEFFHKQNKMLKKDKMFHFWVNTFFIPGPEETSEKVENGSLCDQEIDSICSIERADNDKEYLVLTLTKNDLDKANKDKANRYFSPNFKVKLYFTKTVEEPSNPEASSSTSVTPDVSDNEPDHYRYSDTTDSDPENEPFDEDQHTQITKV
Chain of UniProt P11309 (P11309 whole entry, looked up): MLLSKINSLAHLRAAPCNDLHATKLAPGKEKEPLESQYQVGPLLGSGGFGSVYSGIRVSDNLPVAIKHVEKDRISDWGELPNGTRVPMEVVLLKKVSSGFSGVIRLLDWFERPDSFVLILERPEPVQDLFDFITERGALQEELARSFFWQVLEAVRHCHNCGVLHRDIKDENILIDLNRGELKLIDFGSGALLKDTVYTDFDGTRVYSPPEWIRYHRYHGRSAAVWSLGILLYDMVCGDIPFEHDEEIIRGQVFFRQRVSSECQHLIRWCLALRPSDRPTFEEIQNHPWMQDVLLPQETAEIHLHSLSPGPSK

Row | Target | log2 fold change
1 | PCBP2 (UniProt F8VRH0) | -0.149 (inactive)
2 | PPP2R5B (UniProt Q15173) | -0.529 (active)
3 | PTEN isoform 2 (UniProt P60484) | -0.098 (inactive)
4 | PMVK (UniProt Q15126) | 0.057 (inactive)
5 | PHLDB1 isoform 2 (UniProt Q86UU1) | -0.585 (active)
6 | PSMC1 (UniProt G3V4X1) | -0.282 (inactive)
7 | POLR2E (UniProt P19388) | 0.09 (inactive)
8 | PIAS4 (UniProt Q8N2W9) | 0.062 (inactive)
9 | PDE6D (UniProt O43924) | 0.061 (inactive)
10 | PRR14L (UniProt Q5THK1) | 0.073 (inactive)
11 | PSMB9 (UniProt P28065) | 0.051 (inactive)
12 | PIM1 isoform 2 (UniProt P11309) | 2.26 (active)
13 | PIGH (UniProt Q14442) | 0.051 (inactive)
14 | PUM1 (UniProt Q14671) | -0.026 (inactive)
15 | PRKD2 (UniProt M0R346) | -0.14 (inactive)
16 | PRKCE (UniProt Q02156) | -0.16 (inactive)
17 | PCF11 (UniProt O94913) | -0.03 (inactive)

Source: the supplement of paper PMC10849652
